Laboratory results: the supplement of paper PMC9694430
Structures can show the parent of a compound that is named as a salt.

What was measured:
Test in all cases: thermal shift delta Tm vs DMSO control; higher = stronger stabilization (binding)
Details in all cases: 12.5 µM; protein concentration 2 µM
LOC_OS02G45750-cb003 = system: LOC_OS02G45750-cb003
Outline: (§1)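 The melting temperature shift given here is a triplicate mean, measured against protein that received only DMSO. Melting temperatures came from Boltzmann fits of differential scanning fluorimetry data on E. coli-expressed, purified rice kinase domain constructs. Each 19.5 μl well contained 2 μM kinase, 100 mM potassium phosphate pH 7.5, 150 mM NaCl, 10% glycerol, 5 × SYPRO Orange and compound in DMSO. Plates were scanned from 25°C to 95°C at 0.05°C/s.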

LOC_OS02G54510-cb004 = system: LOC_OS02G54510-cb004
Outline: as §1

LOC_OS03G04050-cb001 = system: LOC_OS03G04050-cb001
Outline: as §1

LOC_OS03G12390-cb001 = system: LOC_OS03G12390-cb001
Outline: as §1

LOC_OS03G27990-cb004 = system: LOC_OS03G27990-cb004
Outline: as §1

LOC_OS03G50450-cb001 = system: LOC_OS03G50450-cb001
Outline: as §1

LOC_OS03G50810-cb003 = system: LOC_OS03G50810-cb003
Outline: as §1

LOC_OS04G35114-cb001 = system: LOC_OS04G35114-cb001
Outline: as §1

LOC_OS04G38480-cb003 = system: T1, LOC_OS04G38480-cb003
T1 sequence (whole entry): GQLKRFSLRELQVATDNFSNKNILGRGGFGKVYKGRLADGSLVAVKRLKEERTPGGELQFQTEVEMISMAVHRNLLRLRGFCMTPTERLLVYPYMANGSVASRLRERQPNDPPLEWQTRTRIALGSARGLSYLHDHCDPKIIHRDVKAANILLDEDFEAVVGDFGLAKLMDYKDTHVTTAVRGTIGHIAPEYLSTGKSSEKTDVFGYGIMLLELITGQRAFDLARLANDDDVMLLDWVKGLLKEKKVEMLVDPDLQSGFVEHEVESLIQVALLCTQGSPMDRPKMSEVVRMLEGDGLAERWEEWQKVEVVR
Outline: as §1

LOC_OS04G41100-cb001 = system: T2, LOC_OS04G41100-cb001
T2 sequence (whole entry): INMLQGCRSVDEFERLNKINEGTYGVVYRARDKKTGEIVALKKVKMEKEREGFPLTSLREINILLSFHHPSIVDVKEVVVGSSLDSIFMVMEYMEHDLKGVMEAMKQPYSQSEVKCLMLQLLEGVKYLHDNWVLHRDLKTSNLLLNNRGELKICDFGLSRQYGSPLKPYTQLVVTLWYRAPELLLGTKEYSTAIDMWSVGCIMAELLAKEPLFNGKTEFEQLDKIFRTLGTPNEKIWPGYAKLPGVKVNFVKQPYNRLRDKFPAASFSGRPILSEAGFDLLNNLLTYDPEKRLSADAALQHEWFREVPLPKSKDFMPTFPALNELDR
Outline: as §1

LOC_OS04G57630-cb004 = system: LOC_OS04G57630-cb004
Outline: as §1

LOC_OS05G07850-cb002 = system: LOC_OS05G07850-cb002
Outline: as §1

LOC_OS05G16824-cb004 = system: LOC_OS05G16824-cb004
Outline: as §1

LOC_OS05G28520-cb001 = system: LOC_OS05G28520-cb001
Outline: as §1

LOC_OS05G30820-cb001 = system: LOC_OS05G30820-cb001
Outline: as §1

LOC_OS05G43570-cb004 = system: LOC_OS05G43570-cb004
Outline: as §1

LOC_OS06G16330-cb003 = system: LOC_OS06G16330-cb003
Outline: as §1

LOC_OS06G22820-cb001 = system: T3, LOC_OS06G22820-cb001
T3 sequence (whole entry): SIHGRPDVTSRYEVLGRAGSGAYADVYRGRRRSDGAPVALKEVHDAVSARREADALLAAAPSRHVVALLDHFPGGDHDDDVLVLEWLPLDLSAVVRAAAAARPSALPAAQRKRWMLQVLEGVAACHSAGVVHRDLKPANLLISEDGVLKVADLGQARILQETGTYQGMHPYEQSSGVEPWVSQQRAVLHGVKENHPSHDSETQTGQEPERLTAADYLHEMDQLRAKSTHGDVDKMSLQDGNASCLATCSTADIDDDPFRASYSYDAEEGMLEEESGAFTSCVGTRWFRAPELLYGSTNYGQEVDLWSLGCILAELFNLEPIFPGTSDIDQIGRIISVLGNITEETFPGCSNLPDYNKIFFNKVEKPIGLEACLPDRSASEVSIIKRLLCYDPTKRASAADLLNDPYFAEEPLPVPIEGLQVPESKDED
Outline: as §1

LOC_OS07G06570-cb004 = system: LOC_OS07G06570-cb004
Outline: as §1

LOC_OS07G07230-cb001 = system: LOC_OS07G07230-cb001
Outline: as §1

LOC_OS06G16330-cb003, sequence (as listed by the source): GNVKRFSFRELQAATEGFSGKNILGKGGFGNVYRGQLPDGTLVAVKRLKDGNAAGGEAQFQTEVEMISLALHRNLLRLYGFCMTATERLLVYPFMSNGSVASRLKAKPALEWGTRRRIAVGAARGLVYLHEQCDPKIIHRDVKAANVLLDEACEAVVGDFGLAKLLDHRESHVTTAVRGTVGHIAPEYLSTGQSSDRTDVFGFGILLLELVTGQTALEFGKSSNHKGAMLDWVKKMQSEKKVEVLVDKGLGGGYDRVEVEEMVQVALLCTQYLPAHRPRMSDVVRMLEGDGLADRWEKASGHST

Row | SMILES | thermal shift delta Tm (LOC_OS02G45750-cb003) [°C] | thermal shift delta Tm (LOC_OS02G54510-cb004) [°C] | thermal shift delta Tm (LOC_OS03G04050-cb001) [°C] | thermal shift delta Tm (LOC_OS03G12390-cb001) [°C] | thermal shift delta Tm (LOC_OS03G27990-cb004) [°C] | thermal shift delta Tm (LOC_OS03G50450-cb001) [°C] | thermal shift delta Tm (LOC_OS03G50810-cb003) [°C] | thermal shift delta Tm (LOC_OS04G35114-cb001) [°C] | thermal shift delta Tm (LOC_OS04G38480-cb003) [°C] | thermal shift delta Tm (LOC_OS04G41100-cb001) [°C] | thermal shift delta Tm (LOC_OS04G57630-cb004) [°C] | thermal shift delta Tm (LOC_OS05G07850-cb002) [°C] | thermal shift delta Tm (LOC_OS05G16824-cb004) [°C] | thermal shift delta Tm (LOC_OS05G28520-cb001) [°C] | thermal shift delta Tm (LOC_OS05G30820-cb001) [°C] | thermal shift delta Tm (LOC_OS05G43570-cb004) [°C] | thermal shift delta Tm (LOC_OS06G16330-cb003) [°C] | thermal shift delta Tm (LOC_OS06G22820-cb001) [°C] | thermal shift delta Tm (LOC_OS07G06570-cb004) [°C] | thermal shift delta Tm (LOC_OS07G07230-cb001) [°C]
1 | CCc1nc(C(N)=O)c(Nc2ccc(N3CCC(N4CCN(C)CC4)CC3)c(OC)c2)nc1NC1CCOCC1 [Gilteritinib (ASP2215)] | 9.25 | 3.16 | 0.4 | 9.74 | 8.74 | 5.63 | 8.56 | 11.4 | 6.15 | 0.57 | 5.73 | 17.4 | 9.44 | 1.33 | 0.92 | 1.54 | 15.3 | 0.74 | 1.35 | 0.17
2 | O=C1Nc2ccccc2/C1=C1/Nc2ccccc2C1=O [Indirubin] | 2.07 | 0.45 | 0.62 | 0.59 | 0.23 | 0.08 | 1.48 | 3.86 | 0.97 | 0.98 | 0.28 | 5.1 | -2.11 | 0.79 | 1.11 | 0.4 | 0.35 | 0.47 | 1.39 | 0.66
3 | CNC(=O)c1cc(Oc2ccc(NC(=O)Nc3cc(C(C)(C)C)nn3-c3ccc4ncccc4c3)c(F)c2)ccn1 [Rebastinib (DCC-2036)] | 12.3 | 6.64 | 0.59 | 5.55 | 0.52 | 0.33 | 5.06 | 0.84 | 2.8 | 5.27 | 10.4 | 14.3 | 0.76 | 0.81 | 1.05 | 0.62 | 10 | 0.59 | 0.44 | -0.15
4 | C=CC(=O)Nc1cccc(Sc2nc(Nc3ccc(N4CCN(C)CC4)cc3)ncc2Cl)c1 | 1.15 | 0.86 | 0.43 | 2.55 | 2.86 | 1.29 | 4.92 | 4.33 | 1.07 | 1.47 | 4.52 | 11.5 | 7.67 | 7.81 | 2.25 | 0.95 | 5.61 | -0.33 | 0.28 | 0.95
5 | Cc1ncc(CCCN(C)C)cc1Nc1ncc2c(n1)-c1ccc(C(F)(F)F)cc1NC(=S)C2 | 1.25 | 0.09 | 0.4 | 3.03 | 0.91 | 0.13 | 0.62 | 0.02 | 0.51 | 0.47 | -0.2 | -0.13 | 3.13 | 0.71 | 0.52 | 0.48 | 0.15 | 0.79 | 1.65 | 0.32
6 | C=CC(=O)Nc1cc(Nc2nccc(-c3c[nH]c4ccccc34)n2)c(OC)cc1N(C)CCN(C)C | 1.45 | 0.35 | 0.7 | 5.75 | 0.52 | 0.87 | 1.28 | 4.03 | 2.42 | 0.37 | 0.51 | 11 | -1.05 | 0.61 | 0.72 | 0.75 | 6.67 | 0.58 | 1.6 | 0.9
7 | COc1cc(N2CCC(N3CCN(C)CC3)CC2)ccc1Nc1ncnc(Nc2ccccc2S(=O)(=O)C(C)C)n1 | 1.85 | 0.1 | 0.24 | 1.69 | 0.28 | 0.36 | 0.99 | 0.74 | 1.16 | 0.34 | -0.16 | 9.97 | -1.84 | 0.49 | 0.53 | 0.45 | 2.65 | 0.91 | 1.77 | 0.45
8 | CCCCCCCCc1ccc(CCC(N)(CO)CO)cc1 [Fingolimod (FTY720) HCl] | -0.8 | -0.96 | -0.79 | -1.7 | -0.42 | -0.24 | -1.68 | -0.12 | 0.32 | 0.19 | -0.4 | 1.83 | -4.01 | -0.43 | -0.07 | -1.13 | -1.94 | 0.07 | 0.28 | -1.48
9 | CNC(=O)c1ccccc1Nc1nc(Nc2ccc(N3CCOCC3)cc2OC)ncc1Cl | 1.17 | -0.15 | 0.35 | 4.35 | 0.45 | 0.26 | 2.21 | 2.54 | 1.62 | 0.51 | 1.29 | 11.8 | 5.34 | 0.37 | 0.69 | 0.1 | 4.89 | 0.54 | 1.58 | 0.57
10 | O=c1[nH]nc(Sc2ncc([N+](=O)[O-])s2)n1-c1ccc2c(c1)OCCO2 | 1.36 | -0.1 | 0.22 | -1.14 | 0.03 | 0.84 | -0.33 | 0.5 | 3.06 | -0.54 | -1.46 | -1.46 | -2.53 | 0.59 | 0.64 | 0.84 | -0.58 | 0.5 | 3.84 | 0.07
11 | O=C(O)[C@]1(Cc2cccc(Nc3nccs3)n2)CC[C@@H](Oc2cccc(Cl)c2F)CC1 | 1.57 | 4.63 | 0.19 | 7.89 | 0.23 | 1.68 | 2.52 | 9.74 | 4.53 | 0.24 | 1.26 | 13 | 2.5 | 0.88 | 4.08 | 0.24 | 20.6 | 0.38 | 0.16 | -1.36
12 | COc1cc(OC)cc(N(CCNC(C)C)c2ccc3ncc(-c4cnn(C)c4)nc3c2)c1 | 1.81 | 2.46 | 0.37 | 0.27 | 0.3 | 0.28 | 0.45 | 0.74 | 2.14 | 0.41 | 0.11 | 3.45 | -0.05 | 0 | 0.18 | 0.08 | 0.79 | 0.32 | 1.94 | 0.52
13 | CCN1/C(=C/C(C)=O)Sc2ccc(OC)cc21 | 0.78 | 0.02 | 0.22 | 0.14 | 0.03 | 0.66 | 0.32 | 0.67 | 0.6 | 0.55 | -0.02 | 2.71 | 0.06 | 0.32 | 0.33 | 0.34 | -0.18 | 0.54 | 0.57 | 0.23
